# Source: PubChem BioAssay (NCI)
# Where “and” joins values, the source holds several entries; their conditions need not be identical. Identical values can stand only once. The panel holds about 79,000 compounds, 15% with a hit somewhere; the sample as a whole holds those more often. Calls of active or inactive are those of the source. No stated cut-off is given here; in the data, active means growth inhibition above about 70%; inactive means the rest.
# Assays:
# [1] = NCI Yeast Anticancer Drug Screen. Data for the rad50 strain (AID 155);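 further: 0% = growth of vehicle-only cultures of the same strain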; details: S. cerevisiae rad50 strain growth inhibition, active compounds read high
# In short: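 Compounds were tested on a yeast strain with an engineered DNA damage repair alteration; the reported value is growth inhibition normalised to vehicle treatment.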
# [2] = NCI Yeast Anticancer Drug Screen. Data for the mec2-1 strain (AID 157); details: S. cerevisiae mec2-1 strain, active compounds read high
# In short: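 Strain: mec2-1 (DNA repair/cell cycle alteration). Compound exposure, then growth measured; inhibition expressed relative to vehicle.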
# [3] = NCI Yeast Anticancer Drug Screen. Data for the sgs1 mgt1 strain (AID 161);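 further: 0% = growth of cultures given vehicle only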; details: S. cerevisiae sgs1 mgt1 strain, active compounds read high
# In short: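 Read-out: growth inhibition vs vehicle controls. Cells: mutant yeast strain deficient in DNA damage repair.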
# [4] = NCI Yeast Anticancer Drug Screen. Data for the cln2 rad14 strain (AID 165);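 further: 0% = growth equal to vehicle treated cultures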; details: S. cerevisiae cln2 rad14 strain, active compounds read high
# In short: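 Compounds are applied to the cln2 rad14 yeast strain, and growth is then compared with that of vehicle-treated cultures to give inhibition.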
# [5] = NCI Yeast Anticancer Drug Screen. Data for the bub3 strain (AID 167); details: S. cerevisiae bub3 mutant strain, active compounds read high
# In short: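 Growth of a checkpoint-deficient yeast mutant is measured after compound exposure. Values represent inhibition relative to vehicle.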
# [6] = NCI Yeast Anticancer Drug Screen. Data for the mlh1 rad18 strain (AID 175); details: S. cerevisiae mlh1 rad18 strain growth inhibition, active compounds read high
# In short: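 Read-out is yeast growth inhibition, calculated against vehicle-only controls. The compound was applied to a strain engineered with DNA damage repair alterations.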
# [7] = at 5.0 µM (retest, dose inferred, filed as 0.5)
# [8] = at 50.0 µM (retest, dose inferred, filed as 5.0)
Structure (SMILES),"growth inhibition [1, 7]","growth inhibition [1, 8]",growth inhibition ([1]; at 50.0 µM),"growth inhibition [2, 7]","growth inhibition [2, 8]",growth inhibition ([2]; at 50.0 µM),"growth inhibition [3, 7]","growth inhibition [3, 8]",growth inhibition ([3]; at 50.0 µM),"growth inhibition [4, 7]","growth inhibition [4, 8]",growth inhibition ([4]; at 50.0 µM),"growth inhibition [5, 7]","growth inhibition [5, 8]",growth inhibition ([5]; at 50.0 µM),"growth inhibition [6, 7]","growth inhibition [6, 8]",growth inhibition ([6]; at 50.0 µM)
CN(C)CCNC(=O)Cc1cc(O)c2c(c1O)C(=O)c1ccccc1C2=O,6% (inactive),42% (inactive),75.3% (active),6% (inactive),16% (inactive),23% (inactive),4% (inactive),28% (inactive),81.3% (active),-7% (inactive),12% (inactive),54.7% (inactive),0% (inactive),16% (inactive),16% (inactive),4% (inactive),10% (inactive),82.1% (active)
O=S(=O)(O)c1ccc(NN(c2c(O)ccc3ccccc23)S(=O)(=O)O)cc1,-12% (inactive),1% (inactive),18.2% (inactive),-5% (inactive),-11% (inactive),-3.1% (inactive),-16% (inactive),-12% (inactive),-19.7% (inactive),-17% (inactive),-84% (inactive),43.9% (inactive),-9% (inactive),-10% (inactive),-29.8% (inactive),-12% (inactive),-19% (inactive),15.1% (inactive)
C=CC(=O)OCCOc1ccc(Cl)cc1Cl,1% (inactive),98% (active),57.2% (inactive),2% (inactive),99% (active),30.4% (inactive),6% (inactive),98% (active),73.2% (active),-1% (inactive),94% (active),-28.1% (inactive),12% (inactive),97% (active),24.2% (inactive),24% (inactive),98% (active),83.9% (active)
CCCCCCCCCC(=O)c1ccc(O)c(O)c1O,99% (active),98% (active),90.3% (active),99% (active),98% (active),91.8% (active),44% (inactive),94% (active),93.1% (active),63% (inactive),96% (active),91.1% (active),77% (active),79% (active),90.5% (active),100% (active),99% (active),89.7% (active)
C1=C(c2ccccc2)N(CCc2ccccc2)C(c2ccccc2)=CN1Cc1ccccc1,-7% (inactive),95% (active),98.4% (active),1% (inactive),97% (active),98.5% (active),7% (inactive),97% (active),98.6% (active),2% (inactive),96% (active),98.5% (active),9% (inactive),95% (active),98.2% (active),-4% (inactive),97% (active),98.7% (active)
CCCCCCCCCCCCCCCC[N+](C)(C)c1nc(Cl)nc(Cl)n1,99% (active),99% (active),99.3% (active),100% (active),100% (active),98.1% (active),100% (active),100% (active),99.2% (active),98% (active),99% (active),95.5% (active),99% (active),99% (active),99.3% (active),99% (active),99% (active),95.8% (active)
O=C(O)c1ccc(C(c2ccccc2)c2ccccc2)cc1,-19% (inactive),100% (active),97% (active),10% (inactive),100% (active),97.2% (active),11% (inactive),99% (active),98% (active),-11% (inactive),99% (active),96.3% (active),-1% (inactive),99% (active),98.3% (active),8% (inactive),99% (active),98% (active)
Nc1c(C(=O)O)ccc(C(=O)O)c1C(=O)O,-131% (inactive),-173% (inactive),-5.95% (inactive) and 2.45% (inactive),-50% (inactive),-53% (inactive),14.1% (inactive) and -1% (inactive),-54% (inactive),-67% (inactive),25% (inactive) and 3.8% (inactive),-56% (inactive),-60% (inactive),3.75% (inactive) and -23.4% (inactive),-65% (inactive),-79% (inactive),-2.6% (inactive) and -5.8% (inactive),-113% (inactive),-123% (inactive),33.5% (inactive) and -12.9% (inactive)
O=C(O)c1ccc2c(c1)Cc1cc([N+](=O)[O-])ccc1-2,-3% (inactive),88% (active),70.1% (active),-7% (inactive),72% (active),13.4% (inactive),7% (inactive),85% (active),64% (inactive),-92% (inactive),83% (active),34.6% (inactive),-10% (inactive),0% (inactive),14% (inactive),4% (inactive),82% (active),73% (active)
CC12CCCCC1C/C(=N/NC(N)=O)CC2 (stereo not drawn),-135% (inactive),-78% (inactive),8.9% (inactive) and 3.8% (inactive),-52% (inactive),-45% (inactive),13.1% (inactive) and 1.25% (inactive),-64% (inactive),-54% (inactive),-5.85% (inactive) and -9.35% (inactive),-58% (inactive),-42% (inactive),41.9% (inactive) and -25.8% (inactive),-62% (inactive),-49% (inactive),-4.1% (inactive) and -11.3% (inactive),-123% (inactive),-99% (inactive),14.5% (inactive) and 10.7% (inactive)
CCN(CC)CCCn1c2cc(=O)c(=O)cc-2[nH]c2cc(C)ccc21,1% (inactive),58% (inactive),10.4% (inactive),2% (inactive),27% (inactive),-4.3% (inactive),2% (inactive),74% (active),23.6% (inactive),5% (inactive),55% (inactive),-15.4% (inactive),3% (inactive),51% (inactive),-8.05% (inactive),3% (inactive),52% (inactive),40% (inactive)
O/N=C/c1cc(I)c(O)c(I)c1,99% (active),98% (active),98.8% (active),97% (active),99% (active),98.2% (active),99% (active),99% (active),98.8% (active),99% (active),98% (active),98.3% (active),99% (active),99% (active),98.8% (active),98% (active),98% (active),98.5% (active)
c1ccc(C(c2ccccc2)n2ccnc2)cc1,-95% (inactive),-13% (inactive),76.2% (active),-11% (inactive),18% (inactive),60% (inactive),-23% (inactive),37% (inactive),43.5% (inactive),-27% (inactive),-21% (inactive),66.6% (inactive),-57% (inactive),2% (inactive),59.4% (inactive),-72% (inactive),1% (inactive),80.7% (active)
O=C(O)COc1ccc(OCC(=O)O)cc1,3% (inactive),42% (inactive),-11.4% (inactive) and 55.8% (inactive),-3% (inactive),-2% (inactive),-5.05% (inactive) and -20.9% (inactive),-1% (inactive),1% (inactive),-11.5% (inactive),1% (inactive),-5% (inactive),-68.3% (inactive),1% (inactive),4% (inactive),-4.55% (inactive),-3% (inactive),1% (inactive),0.9% (inactive) and 18.2% (inactive)
Nc1cc2c(cc1[N+](=O)[O-])[nH]c1c(-c3ccccc3)nccc12,9% (inactive),97% (active),99.2% (active),-5% (inactive),99% (active),96.4% (active),10% (inactive),99% (active),99.3% (active),1% (inactive),89% (active),99.1% (active),28% (inactive),98% (active),99.2% (active),2% (inactive),98% (active),98.9% (active)
Nc1ccc2c3c(cccc13)C(=O)N(CCCBr)C2=O,9% (inactive),98% (active),92.9% (active),-5% (inactive),67% (inactive),0.7% (inactive),-17% (inactive),80% (active),55.4% (inactive),16% (inactive),88% (active),45.1% (inactive),6% (inactive),78% (active),5.15% (inactive),32% (inactive),94% (active),82.8% (active)
